Measurements reported in ChEMBL document CHEMBL1157539, “Thousands of chemical starting points for antimalarial lead identification” (Nature, 2010).

How the values were obtained:
Format in all cases: functional
[1] = system: Plasmodium falciparum; assay: GSK_TCMDC: Inhibition of Plasmodium falciparum 3D7 in whole red blood cells, using parasite LDH activity as an index of growth. Test compounds present at 2uM
[2] = system: Plasmodium falciparum; assay: GSK_TCMDC: Inhibition of Plasmodium falciparum Dd2 in whole red blood cells, using parasite LDH activity as an index of growth. Test compounds present at 2uM
[3] = system: HepG2; assay: GSK_TCMDC: Percent inhibition of human HepG2 cell line. Test compounds present at 10uM.

SMILES	Inhibition [1] [%]	Inhibition [2] [%]	Inhibition [3] [%]
Cc1cccc2nc(-c3ccc(-c4ccc(CN5CCN(C6CCN(C)CC6)CC5)cc4)cc3)[nH]c12.O=C(O)C(F)(F)F	100	100	99
CCN(CC)/C(=N/C(=N)NCc1ccc(Cl)cc1)NCCCCCCN/C(=N\C(=N)NCc1ccc(Cl)cc1)N(CC)CC	100	100	18
N#Cc1cccc(C(=O)Nc2cccc(-c3ccc(CN4CCC(O)CC4)cc3)c2)c1.O=C(O)C(F)(F)F	86	2	15
CC(=O)N(C)c1cccc(C(=O)Nc2ccc(-c3cccc(-c4nc5cc(C(F)(F)F)ccc5[nH]4)c3)cc2)c1	94	10	79
Cc1cc(NS(=O)(=O)c2cccc(C(C)N3CCC(N4CCCC4)CC3)c2)ccc1C(C)C (stereo not drawn)	100	53	30
COc1ccc(NC(=O)N2CCc3ccc(OCCN(C(C)C)C(C)C)cc32)cc1C(F)(F)F.O=C(O)C(F)(F)F	90	6	0
COC(=O)c1sc2ccccc2c1NC(=O)c1ccc(C)c(C)c1	88	48	4
CCCC(C)Nc1nc(C)cc(N[C@@H](Cc2ccccc2)C(=O)NCCc2ccccc2)n1.O=C(O)C(F)(F)F (stereo partly drawn)	97	68	11
NC1CCCN(Cc2ccc(-c3cccc(-c4nc5cc(F)ccc5[nH]4)c3)cc2)C1.O=C(O)C(F)(F)F (stereo not drawn)	100	75	54
COc1ccccc1OCCN(CC(O)COc1cccc2[nH]c3ccccc3c12)CC(O)COc1cccc2[nH]c3ccccc3c12 (stereo not drawn)	97	96	16
Cc1noc(C)c1-c1cccc(CNCc2cccc(-c3cccc(-c4nc5cc(C(F)(F)F)ccc5[nH]4)c3)c2)c1.O=C(O)C(F)(F)F	100	95	18
CCCCCCNC(=O)C1Cc2c([nH]c3cc(Cl)ccc23)C2(CCN(CCC)CC2)N1 (stereo not drawn)	92	18	8
CCn1c(Sc2ccc(C#N)c([N+](=O)[O-])c2)nnc1-c1cccc(Cl)c1	95	88	0
Cl.Oc1ccc2c(c1CNC1CCCCC1)CCCC2	98	94	0
Cl.c1cc(CNC2Cc3ccccc3C2)cc(-c2cnc(N3CCNCC3)nc2)c1	93	65	43
CCN(CCCN1CCCCC1)c1cc(C)nc(Nc2ccc(C(C)C)cc2)n1.O=C(O)C(F)(F)F	100	51	34
COc1cc(NCC(C)CNCc2cn(Cc3ccccc3)c3ccccc23)nc2ccccc12 (stereo not drawn)	90	55	21
O=C(Nc1ccc(F)cc1)c1cnc(N2CCN(c3ccncc3)CC2)c(Cl)c1.O=C(O)C(F)(F)F	100	81	41
COc1ccc(CC2(c3ccc(F)cc3)N=C(N)N(CCCc3ccccc3)C2=O)cc1.O=C(O)C(F)(F)F (stereo not drawn)	99	97	38
COc1cc2c(cc1C(F)(F)F)N(C(=O)Nc1cc(OC(F)(F)F)cc(-c3cccnc3)c1)CC2	100	49	55
CC(=O)OCCN1C(=O)c2ccc3c4c(ccc(c24)C1=O)C(=O)N(CCOC(C)=O)C3=O	94	1	2
N#Cc1cc([N+](=O)[O-])ccc1-n1nc(-c2cccc(Cl)c2)n(CC2CCCO2)c1=S (stereo not drawn)	91	89	0
COc1cc(NC(=O)c2cc([N+](=O)[O-])ccc2NC(=O)CNC2CCCCC2C)cc(OC)c1 (stereo not drawn)	87	78	0

SMILES	Inhibition [1] [%]	Inhibition [2] [%]	Inhibition [3] [%]
COc1ccc(Nc2nccc(-c3ccc(NC(=O)c4cc5cc(F)ccc5[nH]4)cc3)n2)cc1	91	26	21
CN1CCCN(Cc2cccc(-c3cccc(NS(=O)(=O)c4cccc5cccnc45)c3)c2)CC1.O=C(O)C(F)(F)F	97	74	21
Cc1cc(NC(=O)c2cccs2)ccc1OC1CCN(Cc2ccc(C#N)cc2)CC1.O=C(O)C(F)(F)F	94	92	34
CC1(C)CN2CCCC2c2cc(NC(=O)/C=C/c3ccccc3Cl)ccc21.Cl (stereo not drawn)	88	76	20
C[C@H]1CN(Cc2cccc(-c3cc(CNC(=O)c4cccc(CN5CCN(C/C=C/c6ccccc6)CC5)c4)ccc3F)c2)CCN1.O=C(O)C(F)(F)F	98	46	98
Cl.Oc1ccc(CCNc2nc(NCCCOc3ccccc3-c3ccc(C(F)(F)F)cc3)nc(N3CCNCC3)n2)cc1	100	49	64
COc1ccc2nccc([C@@H](O)CN3CCC(NC(=O)c4cc5c(F)cc(F)cc5[nH]4)CC3)c2n1	100	74	32
C[C@@]12C[C@@H](Nc3nc(NCCc4ccc(O)cc4)nc(N4CCNCC4)n3)C[C@@H](C1)c1cccc(Cl)c1O2.O=C(O)C(F)(F)F	100	47	92
CCCCCCOc1ccc(N2C(N)=NC(N)=NC2(C)C)cc1.Cl	98	0	5
CC(C)c1cccc(OCC2CCN(c3ncc(C(=O)Nc4ccccc4)cc3Cl)CC2)c1	89	88	9
O=C(Nc1cccc(CN2CCCN(Cc3cccc(Cl)c3)CC2)c1)c1ccc(Br)cc1.O=C(O)C(F)(F)F	92	16	38
CCN(CC)Cc1cc(Nc2c3ccc(Cl)cc3nc3cccc(OC)c23)ccc1O.Cl	100	98	8
CCCc1cnc2nc(N)nc(N)c2c1C	93	3	68
O=C(NCC1CC1)C1CCN(C(c2ccc(Cl)cc2)c2ccc(Cl)cc2)CC1	99	95	3
COc1ccc2nccc(NCC3(O)CCN(CCc4ccc5c(c4)OCCO5)CC3)c2n1.Cl	100	87	35
COc1ccc(NC(=O)Nc2ccc(-c3ccccc3)cc2)cc1Cn1cnc(N2CCCNCC2)cc1=O.O=C(O)C(F)(F)F	100	38	24
N=C(N)Nc1nc(-c2cccc(NCCCCCCCCON3C(N)=NC(N)=NC34CCCCC4)c2)cs1.O=C(O)C(F)(F)F	97	42	3
CCCCCC(=O)N1CCOC(CCN2CCc3c(c4ccccc4n3C)C2)(c2ccc(Cl)c(Cl)c2)C1 (stereo not drawn)	95	80	24
COc1ccccc1Cn1ccnc1SCC(=O)Nc1cccc(C(F)(F)F)c1	86	73	0
COc1ccc(CN(C)C(=O)CCNS(=O)(=O)c2ccc3c(c2)OCCCO3)cc1F	96	94	9
Br.CCCc1cccc(C)c1OCCCON1C(=N)N=C(N)NC1(C)C	95	96	57
COc1cc2cc(Cc3cnc(N)nc3N)ccc2c(OC)c1OC.Cl	97	2	1
CCCCc1cc(NCC)nc(Nc2ccc(F)cc2)n1	98	56	33
